Source: PubChem BioAssay (National Center for Advancing Translational Sciences (NCATS))
Sampled rows, rich in hits. Any-hit rate of the full collection: about 4.7%.
TRHR enhancer: qHTS for Small Molecule Agonists and Allosteric Enhancers of Human TRH Receptor: Primary Screen for Enhancers. 360,000 tested, 0.66% active. TRHR cells, fluo-8 calcium fluorescence, EC20 TRH enhancement. enhancement, % at 2 µM; in the data active means enhancement above about 30%; further: 0% is about no effect
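Enhancer read-out: after compound pinning and an initial kinetic agonist-mode read, an EC20 of TRH (10 nM final) was injected and fluo-8 calcium signal (Ex 480/Em 530) followed at 1 s/cycle for 100 cycles in TRHR-expressing cells.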
D1 agonist: Allosteric Agonists of the Human D1 Dopamine Receptor: qHTS | D(1A) dopamine receptor (Homo sapiens), P21728 | HEK293 T-REx D1 cells, calcium flux, agonist mode | activation, % at 2 µM | 360,000 tested, 1% active | AID 504660, 2011; further: 0% is about no effect
Target sequence (P21728 whole entry, looked up): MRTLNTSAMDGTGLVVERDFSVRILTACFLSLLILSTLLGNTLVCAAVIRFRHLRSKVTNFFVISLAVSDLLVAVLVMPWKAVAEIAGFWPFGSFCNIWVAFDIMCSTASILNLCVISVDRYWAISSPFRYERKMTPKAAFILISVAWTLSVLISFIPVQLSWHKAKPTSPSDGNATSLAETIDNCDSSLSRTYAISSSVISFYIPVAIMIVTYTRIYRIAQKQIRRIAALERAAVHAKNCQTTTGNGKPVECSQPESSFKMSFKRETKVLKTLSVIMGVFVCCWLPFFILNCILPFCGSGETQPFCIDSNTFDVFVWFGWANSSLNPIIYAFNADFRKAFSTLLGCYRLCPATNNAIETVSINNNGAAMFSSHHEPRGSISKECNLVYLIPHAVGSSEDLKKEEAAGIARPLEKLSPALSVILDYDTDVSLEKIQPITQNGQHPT
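Agonism was scored from calcium flux recorded over 180 s (1 read/s) after pintool compound addition, following a 10-cycle baseline. Cells were inducible force-coupled HEK293 TREx D1, plated overnight at 30 C and loaded with no-wash calcium dye.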
TRHR agonist: qHTS for Small Molecule Agonists and Allosteric Enhancers of Human TRH Receptor: Primary Screen for Agonists; Thyrotropin-releasing hormone receptor (Homo sapiens), P34981; TRHR cells, calcium flux fluo-8, FDSS agonist mode; activation, % at 2 µM; 360,000 tested, 0.18% active; AID 493084, 2011; further: 0% is about no effect
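In this calcium-flux screen, cells bearing human TRHR are dye-loaded with fluo-8, baselined for 10 cycles, then exposed to library compounds; positive kinetic calcium responses during the agonist phase mark hits, with TRH as control.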
D1 antagonist: Antagonist of Human D 1 Dopamine Receptor: qHTS; activity change, negative = inhibition, % at 10 µM; D(1A) dopamine receptor (Homo sapiens), P21728; 360,000 tested, 3.2% active; HEK293 TREx D1 cells, calcium flux, dopamine EC80; stronger effect = lower value; in the data active means activity change below about -30%; further: on the % scale 0 is the no-effect control and ±100 the full control effect
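Cells carrying a force-coupled, tetracycline-inducible human D1 receptor report calcium flux. Each well gets a 10 s baseline, compound with 180 s monitoring, then an EC80 dopamine stimulus with a second 180 s kinetic read.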
D1 PAM: Potentiators of Human D1 Dopamine Receptor: qHTS; D(1A) dopamine receptor (Homo sapiens), P21728; HEK293 TREx D1 cells, calcium flux, dopamine EC20 potentiation; potentiation, % at 10 µM; 360,000 tested, 0.036% active; AID 504651, 2011; in the data active means potentiation above about 30%; further: 0% is about no effect
* marks the source's active call; other numbers are inactive results. Unless noted, no stated cut-off is given here; in the data, active means activation above about 30%; inactive means the rest.

What do the screens show for `Cc1ccc(NC(=O)C2CCN(C(=O)c3ccco3)CC2)cc1`?
TRHR enhancer: 11; D1 agonist: -1; TRHR agonist: 0; D1 antagonist: -15; D1 PAM: 0

How did CCN(CC)c1ccc2cc(-c3nc(-c4ccccc4F)no3)c(=O)oc2c1 do in these assays?
TRHR enhancer: 4; D1 agonist: 204*; TRHR agonist: 65*; D1 antagonist: -13; D1 PAM: 2

What do the screens show for `COc1ccc(CCNC(=O)c2cc(-c3cc(Cl)ccc3O)n[nH]2)cc1OC`?
TRHR enhancer: -1; D1 agonist: 7; TRHR agonist: 1; D1 antagonist: -32*; D1 PAM: -7

Results for O=C(Cc1ccccc1Cl)Nc1cccc(S(=O)(=O)N2CCCCCC2)c1 ?
TRHR enhancer: 3; D1 agonist: 4; TRHR agonist: 2; D1 antagonist: 1; D1 PAM: 2

Results for CCOC(=O)c1sc(NC(=O)CSc2nc3c(cc2C#N)CCCCCC3)c(C#N)c1C ?
TRHR enhancer: -9; D1 agonist: 42*; TRHR agonist: 16; D1 antagonist: 9; D1 PAM: -1

How did CCN1CCOC(=O)C1CC(=O)Nc1cc(C)ccc1OC (stereo not given) do in these assays?
TRHR enhancer: -5; D1 agonist: 0; TRHR agonist: 3; D1 antagonist: 20; D1 PAM: 4

Results for CC(C)(C)c1ccc(C(=O)NC(=S)NNC(=O)c2cccs2)cc1 ?
TRHR enhancer: 7; D1 agonist: 367*; TRHR agonist: 34*; D1 antagonist: 156; D1 PAM: 29

How did CC1=NN(C(=O)c2ccc(Br)cc2)C(O)(C(F)(F)OC(F)(F)F)C1 (stereo not given) do in these assays?
TRHR enhancer: -3; D1 agonist: 5; TRHR agonist: 0; D1 antagonist: -14; D1 PAM: 1

Results for Cc1ccc(NCc2nnc(SCC(N)=O)o2)c(C)c1 ?
TRHR enhancer: -5; D1 agonist: 2; TRHR agonist: 0; D1 antagonist: -9; D1 PAM: -1

What do the screens show for `COc1ccccc1N(CC(=O)NCc1ccco1)S(=O)(=O)c1ccc(C)cc1`?
TRHR enhancer: 0; D1 agonist: 1; TRHR agonist: 0; D1 antagonist: 4; D1 PAM: 0

Results for CCOc1c(CC2C(=O)Nc3ccc(Br)cc32)cccc1OC (stereo not given) ?
TRHR enhancer: 9; D1 agonist: 69*; TRHR agonist: -3; D1 antagonist: -41*; D1 PAM: -2

How did COc1cc(OC)cc(C(=O)NC2CC3CCC(C2)N3C)c1 (stereo not given) do in these assays?
TRHR enhancer: 1; D1 agonist: 1; TRHR agonist: 1; D1 antagonist: -54*; D1 PAM: -14

What do the screens show for `Cc1cc(C)c(NC(=O)CN2CCN(C)CC2)c(C)c1`?
TRHR enhancer: 32*; D1 agonist: 1; TRHR agonist: -1; D1 antagonist: -4

Results for COc1cccc(-c2nc(CS(=O)(=O)CC(=O)NCCc3ccc(Cl)cc3)c(C)o2)c1 ?
TRHR enhancer: 5; D1 agonist: 5; TRHR agonist: 0; D1 antagonist: -2; D1 PAM: 4

What do the screens show for `COc1ccc([N+](=O)[O-])cc1NC(=O)CCS(=O)(=O)c1ccc(Br)cc1`?
TRHR enhancer: -1; D1 agonist: 3; TRHR agonist: -1; D1 antagonist: -33*; D1 PAM: -8

How did O=S(=O)(c1ccc2c(c1)OCCO2)N1CCN(S(=O)(=O)c2ccc(F)c(F)c2F)CC1 do in these assays?
TRHR enhancer: 1; D1 agonist: 1; TRHR agonist: -1; D1 antagonist: 9; D1 PAM: 2

Results for CCOC(=O)Nc1ccc2c(c1)N(C(=O)N1CCN(C)CC1)c1ccccc1S2 ?
TRHR enhancer: -6; D1 agonist: 10; TRHR agonist: 1; D1 antagonist: -64*; D1 PAM: -11

What do the screens show for `O=C(N/N=C\c1ccc(-c2ccccc2[N+](=O)[O-])o1)C1COc2cc3ccccc3cc2O1` (stereo not given)?
TRHR enhancer: -3; D1 agonist: 2; TRHR agonist: 0; D1 antagonist: -5; D1 PAM: -3

What do the screens show for `Cc1onc(-c2ccccc2Cl)c1C(=O)Nc1ccc(Cl)cn1`?
TRHR enhancer: 31*; D1 agonist: 2; TRHR agonist: -1; D1 antagonist: 5; D1 PAM: 0

How did CCCCn1c(N)c(N(CCOC)C(=O)COC(=O)COc2ccc(CC)cc2)c(=O)[nH]c1=O do in these assays?
TRHR enhancer: 3; D1 agonist: 1; TRHR agonist: 0; D1 antagonist: 7; D1 PAM: -3

How did CCN(CC)c1ccc(-n2c(C)cc(C=O)c2C)cc1 do in these assays?
TRHR enhancer: -9; D1 agonist: 3; TRHR agonist: 0; D1 antagonist: -32*; D1 PAM: 1

Results for COc1ccc(N2CCN(C(CNS(C)(=O)=O)c3ccco3)CC2)cc1 (stereo not given) ?
TRHR enhancer: 5; D1 agonist: 5; TRHR agonist: 0; D1 antagonist: -5; D1 PAM: 3

Results for CC1=C(C(=O)N2CCCCC2)C2(CCC(C)CC2)OC1=O (stereo not given) ?
TRHR enhancer: 6; D1 agonist: 2; TRHR agonist: 0; D1 antagonist: 1; D1 PAM: 2

What do the screens show for `C=CCn1cc([N+](=O)[O-])nc1C`?
TRHR enhancer: 19; D1 agonist: 1; TRHR agonist: 0; D1 antagonist: -31*; D1 PAM: -3

How did CCc1ccccc1NC(=O)N1CCCc2ccccc21 do in these assays?
TRHR enhancer: -2; D1 agonist: 1; TRHR agonist: 1; D1 antagonist: 5; D1 PAM: -1

What do the screens show for `N#CC1=C(N)OC2=C(CC/C2=C\c2ccccc2Cl)C1c1ccccc1Cl` (stereo not given)?
TRHR enhancer: 16; D1 agonist: 35*; TRHR agonist: 12; D1 antagonist: 1; D1 PAM: -6

How did CCn1c(COc2ccccc2C)nnc1SCc1nc2ccccc2c(=O)[nH]1 do in these assays?
TRHR enhancer: 0; D1 agonist: 2; TRHR agonist: 0; D1 antagonist: -30*; D1 PAM: -3

How did CCCOc1ccc(C(=O)NNC(=S)NC(C)=O)cc1 do in these assays?
TRHR enhancer: -2; D1 agonist: 1; TRHR agonist: 0; D1 antagonist: -34*; D1 PAM: 0

How did O=C(Cc1csc(Nc2nc(=S)[nH]c3ccccc23)n1)NCc1ccc(Cl)cc1 do in these assays?
TRHR enhancer: -7; D1 agonist: 3; TRHR agonist: 2; D1 antagonist: -97*; D1 PAM: -12

How did O=C(CSc1ccc(-c2ccc(Cl)cc2)nn1)Nc1ccc2c(c1)OCCO2 do in these assays?
TRHR enhancer: 8; D1 agonist: 1; TRHR agonist: 0; D1 antagonist: -31*; D1 PAM: -7
